Assay outcomes deposited in PubChem by several laboratories.
Only some compounds are listed: those with a hit (about 5.2% of all), similar ones and a draw of the others.
CendR NRP1 mod: modulators of CendR peptide binding to NRP-1, primary screen, biochemical, fluorescence polarization, uHTS | Neuropilin-1 (Homo sapiens), O14786 | FAM-RPARPAR peptide binding to NRP-1 | 360,000 tested, 0.85% active | inhibition, % at 25 µM;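 active = inhibition or corrected inhibition above about 18%, plus a signal ratio from 0.5 to 1.5, limit read from the data, passing the limit was not always enough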
M18AAP inhibitor: PfM18AAP inhibitors, malaria aminopeptidase, primary screen, biochemical, QFRET, recombinant enzyme | M18 aspartyl aminopeptidase (Plasmodium falciparum 3D7) | H-Glu-NHMec fluorogenic cleavage | inhibition, % at 7.35 µM | 290,000 tested, 1.2% active;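 active = inhibition above the campaign mean inhibition over all tested compounds plus 3 SD, cut at about 28% in these data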
ALR H2O2 inh: inhibitors of human ALR sulfhydryl oxidase, primary screen, biochemical, H2O2 detection, HRP-luminol luminescence, single point; purified ALR, DTT oxidation; inhibition, % (no concentration beside the values); 290,000 tested, 3.8% active; AID 485317, 2010;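 active = mean replicate inhibition above about 79%, with every replicate also reaching it, limit read from the data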
APOBEC3G inh: APOBEC3G DNA deaminase inhibitors, primary screen, biochemical, fluorescence, single-stranded DNA substrate, uHTS; recombinant A3G, ssDNA deamination FAM/TAMRA fluorescence; inhibition, % at 20 µM; 330,000 tested, 0.28% active;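 active = inhibition of at least 40% at 20 µM, with no more than 30% in the related APOBEC3A deaminase screen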
A3A deaminase: APOBEC3A ssDNA deaminase inhibitors, primary screen, selectivity assay for APOBEC3G inhibitor project, biochemical, FAM/TAMRA oligo cleavage fluorescence | AID 493011, 2011 | recombinant A3A, FAM/TAMRA ssDNA deamination fluorescence | 330,000 tested, 0.41% active | inhibition, % at 20 µM;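 active = at least 40% inhibition at 20 µM here, with at most 30% in a related deaminase screen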
Yeast superoxide: reduction of superoxide in aged yeast, primary screen, HTS; S. cerevisiae aged cells, superoxide DHE fluorescence; stronger effect = lower value; superoxide response (% of plate mean), % at 10 µM; 330,000 tested, 0.18% active; AID 2690, 2010;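 active = superoxide response under a set limit, about three screen SD below normal, cut at about 65% in these data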;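 note: yeast aged for seven days with compound at 30 °C before DHE staining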
A3A conf: APOBEC3A deaminase inhibitors, retest, confirmation, selectivity assay for APOBEC3G inhibitor project, biochemical, single concentration, fluorescence readout | shares compounds with A3A deaminase | 1,400 tested, 63% active | inhibition, % at 20 µM | recombinant A3A, ssDNA deaminase UDG fluorescence assay;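 active = inhibition reaching a set limit, 80% of the first screen's cutoff, at 20 µM in any replicate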
UDG ctr A3A: E. coli UDG inhibitors, confirmation, counter-screen for APOBEC3A inhibitor project, biochemical, single concentration, fluorescence, FAM/TAMRA oligo; shares compounds with A3A deaminase; inhibition, % at 20 µM; UDG counterscreen, FAM/TAMRA uracil oligo fluorescence; 1,000 tested, under 10 active; AID 504714, 2011; call rule not given here
A3G conf: APOBEC3G deaminase inhibitor retest, confirmation, biochemical, fluorescence, single-stranded DNA substrate, single concentration; shares compounds with APOBEC3G inh; recombinant A3G ssDNA deaminase, UDG/FAM-TAMRA fluorescence; inhibition, % at 20 µM; 890 tested, 72% active;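 active = inhibition reaching a set limit in any replicate at 20 µM, the limit being 80% of the first screen's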
UDG A3G counter: E. coli UDG inhibitors, confirmation, counter-screen for APOBEC3G inhibitor project, biochemical, single concentration, fluorescence, FAM/TAMRA oligo; shares compounds with APOBEC3G inh; UDG counterscreen; inhibition, % at 20 µM; 710 tested, under 10 active;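 active = compounds giving 40% or more inhibition at 20 µM in any one of the three replicates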;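 note: inhibitors lower the FAM signal released by uracil excision and alkaline cleavage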
A number is an active result; n = inactive; x = no result shown.

SMILES | CendR NRP1 mod | M18AAP inhibitor | ALR H2O2 inh | APOBEC3G inh | A3A deaminase | Yeast superoxide | A3A conf | UDG ctr A3A | others
CN(C)S(=O)(=O)N(CC(=O)N1CCC(Cc2ccccc2)CC1)c1ccccc1 | n | n | n | n | n | n | x | x
CC1C[N+](=C2C=C(N3CCOCC3)CC(C)(C)C2)CC(C)O1 (stereo not given) | n | n | n | n | 56.9 | n | 65.5 | n
CC1(C)CC(N2CCOCC2)=CC(=[N+]2CCOCC2)C1 | n | n | n | n | 66.2 | n | 69.3 | n
O=C(NNc1ccc(O)cc1)c1ccc(Br)cc1 | n | n | 99 | 53 | n | n | x | x | A3G conf=n;UDG A3G counter=n
Cc1cccc(NC(=O)/C(C#N)=C\c2cn(CC(=O)O)c3ccccc23)c1 | n | n | n | n | 53.2 | n | n | x
CN1CCN(S(=O)(=O)c2cccc(C(=O)N(C)CC(=O)Nc3ccc(F)c(F)c3F)c2)CC1 | n | x | n | n | 56.6 | n | 66.1 | n
COc1ccc(NC(=O)CN(C)C(=O)c2cccc(S(=O)(=O)N3CCN(C)CC3)c2)cc1 | n | x | n | n | 55.2 | n | n | x
Cc1ccccc1Cn1ccc(NC(=O)c2nc3ncccn3n2)n1 | n | n | n | n | n | n | x | x
Cc1ccc(N2C(=O)[C@@H]3C(c4cccnc4)=NO[C@@H]3C2=O)cc1 | n | n | n | 57 | n | n | x | x | A3G conf=n;UDG A3G counter=n
COc1ccc(CNC(=O)c2cc3ccccc3o2)cc1OC | n | n | n | 71 | n | n | x | x | A3G conf=n;UDG A3G counter=n
O=C(CSc1ccc(-c2ccncc2)nn1)N1CCCCC1 | n | n | n | n | 101.6 | n | n | n
COCc1cc(C)nc(N2CCN(Cc3ccccc3)CC2)c1C#N | n | n | n | n | 72.3 | n | 66.0 | n
O=C(c1ccccc1)N1CCN(S(=O)(=O)c2ccc(Cl)c(C(F)(F)F)c2)CC1 | n | x | x | n | n | n | x | x
CC(=O)Nc1cncc(-c2ccccc2C(C)=O)n1 | n | x | x | x | x | x | x | x
Cc1cc(C)cc(OCC(=O)N(C)CC(=O)Nc2ccc(N3CCOCC3)cc2)c1 | n | x | x | n | n | x | x | x
CCN(C[C@H]1N[C@@](Cc2ccccc2)(C(=O)OC)[C@H]2C(=O)N(C)C(=O)[C@@H]12)S(=O)(=O)c1ccccc1 | n | x | x | n | n | n | x | x
CCCNc1[nH]c(=O)n(C)c(=O)c1N=O | n | n | n | n | n | n | x | x
Cc1[nH]n(-c2cccc(Cl)c2)c(=O)c1C=NCc1ccco1 | n | n | n | n | 44.2 | n | n | x
O=C(CSc1nnc(-c2ccncc2)n1-c1ccccc1)N1CCN(c2ccc(Cl)cc2)CC1 | n | n | n | n | 43.7 | n | 65.4 | n
COc1ccc(N(CC(=O)N2CCc3ccccc3C2)S(C)(=O)=O)cc1Cl | n | n | n | n | 47.2 | n | n | x
